{"source": "PubChem BioAssay AID1347418", "about": "(Sanford-Burnham Center for Chemical Genomics, 2020)", "note": "Out of some 1,300 compounds screened, about 750 (58%) were called active. Some of the results follow. Values without a mark were called inactive."}
{"biological_target": "Sulfhydryl oxidase 1 (Homo sapiens) (UniProt O00391)", "sequence (O00391 whole entry, looked up)": "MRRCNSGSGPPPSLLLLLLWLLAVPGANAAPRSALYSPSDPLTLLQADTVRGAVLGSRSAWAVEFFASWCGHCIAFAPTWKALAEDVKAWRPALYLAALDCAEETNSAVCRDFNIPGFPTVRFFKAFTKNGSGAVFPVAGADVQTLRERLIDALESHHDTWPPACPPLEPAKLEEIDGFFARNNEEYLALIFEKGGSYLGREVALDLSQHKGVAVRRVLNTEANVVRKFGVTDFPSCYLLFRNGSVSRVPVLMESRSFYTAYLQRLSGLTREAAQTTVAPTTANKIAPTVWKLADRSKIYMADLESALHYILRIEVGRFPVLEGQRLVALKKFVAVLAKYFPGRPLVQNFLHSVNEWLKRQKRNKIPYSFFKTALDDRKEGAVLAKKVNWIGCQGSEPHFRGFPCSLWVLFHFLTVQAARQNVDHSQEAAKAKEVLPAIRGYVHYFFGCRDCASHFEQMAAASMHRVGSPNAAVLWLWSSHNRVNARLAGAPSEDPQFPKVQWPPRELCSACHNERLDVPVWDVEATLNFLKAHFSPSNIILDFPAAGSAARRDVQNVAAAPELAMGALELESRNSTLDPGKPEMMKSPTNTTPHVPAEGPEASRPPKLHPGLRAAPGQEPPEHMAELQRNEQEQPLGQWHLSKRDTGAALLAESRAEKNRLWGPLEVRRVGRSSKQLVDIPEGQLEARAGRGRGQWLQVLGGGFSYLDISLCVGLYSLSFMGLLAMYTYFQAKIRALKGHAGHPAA", "assay": "QSOX1 enzyme inhibitors, primary screen, biochemical, ROS-Glo H2O2 luminescence, HTS (AID 1347418)", "settings": "recombinant QSOX1, ROS-Glo H2O2 luminescence; at 12.5 µM; hits give high values; active = any value above zero"}
{"molecule": "N=C(N)c1ccc(OCCCCCOc2ccc(C(=N)N)cc2)cc1", "inhibition": "1.1% (active)"}
{"molecule": "CC1CCN=C(N)S1", "note": "(configuration not stated)", "inhibition": "-1.8%"}
{"molecule": "O=S(=O)(c1cccc2c(Cl)cccc12)N1CCCNCC1", "inhibition": "0.5% (active)"}
{"molecule": "Cn1cc(C(F)(F)F)nc1-c1ccc(OCC(O)CNCCOc2ccc(O)c(C(N)=O)c2)cc1", "note": "(configuration not stated)", "inhibition": "5.6% (active)"}
{"molecule": "COc1ccccc1N1CCN(CCN(C(=O)C2CCCCC2)c2ccccn2)CC1", "inhibition": "9.7% (active)"}
{"molecule": "O=C(O)Cc1ccc(O)c(O)c1", "inhibition": "5.6% (active)"}
{"molecule": "N=c1nc(N2CCCCC2)cc(N)n1O", "inhibition": "1% (active)"}
{"molecule": "Cc1oncc1C(=O)Nc1ccc(C(F)(F)F)cc1", "inhibition": "6.7% (active)"}
{"molecule": "O=C1OC(=O)C2C3CCC(O3)C12", "note": "(configuration not stated)", "inhibition": "-1.3%"}
{"molecule": "CC(C)NCC(O)c1ccc(NS(C)(=O)=O)cc1", "note": "(configuration not stated)", "inhibition": "-5.9%"}
{"molecule": "c1ccc(CN2CCC3(CCCc4ccccc43)CC2)cc1", "inhibition": "3.6% (active)"}
{"molecule": "NC(=O)c1ccc2[nH]ccc2c1", "inhibition": "0.6% (active)"}
{"molecule": "CCCCCCCC/C=C\\CCCCCCCC(=O)NCCc1ccc(O)c(O)c1", "inhibition": "-7.8%"}
{"molecule": "c1cnc(N2CCN(Cc3ccc4c(c3)OCO4)CC2)nc1", "inhibition": "-0.2%"}
{"molecule": "CN1C2CCC1CC(OC(=O)C(O)c1ccccc1)C2", "note": "(configuration not stated)", "inhibition": "-5.9%"}
{"molecule": "CC(C(O)c1ccc(O)cc1)N1CCC(Cc2ccccc2)CC1", "note": "(configuration not stated)", "inhibition": "7.3% (active)"}
{"molecule": "NC(=S)c1ccc[n+]([C@@H]2O[C@@H](COP(=O)([O-])OP(=O)(O)OC[C@H]3O[C@@H](n4cnc5c(N)ncnc54)C(OP(=O)(O)O)[C@H]3O)C(O)C2O)c1", "note": "(some centres not stated)", "inhibition": "3.1% (active)"}
{"molecule": "CCOC(=O)C1=C(C)NC(C)=C(C(=O)OC)C1c1cccc([N+](=O)[O-])c1", "note": "(configuration not stated)", "inhibition": "1% (active)"}
{"molecule": "NCC(O)C1CCCCCCC1", "note": "(configuration not stated)", "inhibition": "11.2% (active)"}
{"molecule": "c1ccc(C(NCc2cccnc2)(c2ccccc2)c2ccccc2)cc1", "inhibition": "-3.5%"}
{"molecule": "COc1ccc2c(c1)CCC1C2CC[C@@]2(C)C1CC[C@@H]2NCCCCCCN1C(=O)C=CC1=O", "note": "(some centres not stated)", "inhibition": "-7.4%"}
{"molecule": "CC(C)(C)c1cc(/C=C(\\C#N)C(N)=S)cc(C(C)(C)C)c1O", "inhibition": "37.7% (active)"}
{"molecule": "O=C(O)c1ccccc1Nc1cccc(OCc2ccc3ccccc3n2)c1", "inhibition": "7.4% (active)"}
{"molecule": "C=C[C@H]1CN2CC[C@@H]1C[C@@H]2[C@H](O)c1ccnc2ccc(OC)cc12", "inhibition": "-1.1%"}
{"molecule": "Cc1ccc(O)c(N=Nc2ccccc2)n1", "inhibition": "67.9% (active)"}
{"molecule": "COc1cc(/C=C(\\C#N)C(=O)c2ccc(O)c(O)c2)cc(I)c1O", "inhibition": "27.3% (active)"}
{"molecule": "CCN1CCCC1CNC(=O)c1cc(S(N)(=O)=O)ccc1OC", "note": "(configuration not stated)", "inhibition": "3.2% (active)"}
{"molecule": "O=c1n(CCCN2CCN(c3cccc(Cl)c3)CC2)nc2ccccn12", "inhibition": "8.6% (active)"}
{"molecule": "C[C@@]1(C2CCCC2)Cc2cc(OCC(=O)O)c(Cl)c(Cl)c2C1=O", "inhibition": "-4.6%"}
{"molecule": "CC(CCc1ccccc1)NCC(O)c1ccc(O)c(C(N)=O)c1", "note": "(configuration not stated)", "inhibition": "2.1% (active)"}
{"molecule": "O=C(CCCN1CCC(O)(c2cccc(C(F)(F)F)c2)CC1)c1ccc(F)cc1", "inhibition": "-4.6%"}
{"molecule": "COc1ccccc1N1CCN(CCN(C(=O)c2ccc(I)cc2)c2ccccn2)CC1", "inhibition": "11.2% (active)"}
{"molecule": "Cc1c(OCC(F)(F)F)ccnc1CS(=O)c1nc2ccccc2[nH]1", "note": "(configuration not stated)", "inhibition": "-0.2%"}
{"molecule": "Nc1ncnc2n[nH]c(Nc3ccc(F)cc3)c12", "inhibition": "19.7% (active)"}
{"molecule": "Nc1nc(N)c(N=O)c(OCC2CCCCC2)n1", "inhibition": "20.8% (active)"}
{"molecule": "CC(=O)NNC(=O)N1Cc2ccccc2Oc2ccc(Cl)cc21", "inhibition": "2.6% (active)"}
{"molecule": "CC[C@@H](C)[C@H]1O[C@]2(CC[C@@H]1C)C[C@@H]1C[C@@H](C/C=C(\\C)[C@@H](O[C@H]3C[C@H](OC)[C@@H](O[C@H]4C[C@H](OC)[C@@H](O)[C@H](C)O4)[C@H](C)O3)[C@@H](C)/C=C/C=C3\\CO[C@@H]4[C@H](O)C(C)=C[C@@H](C(=O)O1)[C@]34O)O2", "inhibition": "1.1% (active)"}
{"molecule": "OC(CN1CCC(Cc2ccc(F)cc2)CC1)c1ccc(Cl)cc1", "note": "(configuration not stated)", "inhibition": "7.6% (active)"}
{"molecule": "C=C[C@@]1(C)CC(=O)[C@]2(O)[C@@]3(C)[C@H](O)CCC(C)(C)[C@@H]3[C@H](O)[C@H](OC(C)=O)[C@@]2(C)O1", "inhibition": "19.3% (active)"}
{"molecule": "Nc1ncnc2c1ncn2C1CCCC1", "inhibition": "-9.6%"}
{"molecule": "O=C1N=C([O-])CN1/N=C/C1=C[C+]=C(c2ccc([N+](=O)[O-])cc2)O1", "inhibition": "3.6% (active)"}
{"molecule": "CN(C)CC[C@@H](c1ccc(Br)cc1)c1ccccn1", "inhibition": "7.7% (active)"}
{"molecule": "NS(=O)(=O)c1cc2c(cc1Cl)NC(C1CC3C=CC1C3)NS2(=O)=O", "note": "(configuration not stated)", "inhibition": "-0.4%"}
{"molecule": "CCCCOC(=O)NS(=O)(=O)c1sc(CC(C)C)cc1-c1ccc(Cn2c(CC)nc3c(C)cc(C)nc32)cc1", "inhibition": "2.7% (active)"}
{"molecule": "CCN(CC)CCCCCCCCOC(=O)c1cc(OC)c(OC)c(OC)c1", "inhibition": "6.2% (active)"}
{"molecule": "Nc1nc(OCC2CCCCC2)c2[nH]cnc2n1", "inhibition": "0%"}
{"molecule": "Nc1cc(=O)[nH]c(N)n1", "inhibition": "2% (active)"}
{"molecule": "COc1ccc(CCN(C)CCCC(C#N)(c2ccc(OC)c(OC)c2)C(C)C)cc1OC", "note": "(configuration not stated)", "inhibition": "-2.4%"}
{"molecule": "N#C/C(=C\\c1ccc(-c2cc(Cl)ccc2Cl)o1)C(=O)Nc1cccc2ncccc12", "inhibition": "3.5% (active)"}
{"molecule": "OCc1ccc(-c2nn(Cc3ccccc3)c3ccccc23)o1", "inhibition": "-2.6%"}
{"molecule": "CC(=O)Oc1cc(C(C)C)c(OCCN(C)C)cc1C", "inhibition": "0.4% (active)"}
{"molecule": "O=C(O)c1cc(=O)cc(C(=O)O)[nH]1", "inhibition": "-2%"}
{"molecule": "COc1ccc([C@@H]2Sc3ccccc3N(CCN(C)C)C(=O)[C@@H]2OC(C)=O)cc1", "inhibition": "-0.6%"}
{"molecule": "CN(C)CCCN1c2ccccc2Sc2ccc(Cl)cc21", "inhibition": "39.2% (active)"}
{"molecule": "CC(=O)OCC(=O)[C@@]1(O)CC[C@H]2[C@@H]3CCC4=CC(=O)CC[C@]4(C)[C@H]3C(=O)C[C@@]21C", "inhibition": "-7.3%"}
{"molecule": "Fc1ccc([C@@H]2CCNC[C@H]2COc2ccc3c(c2)OCO3)cc1", "inhibition": "-0.5%"}
{"molecule": "Cn1c(=O)c2[nH]cnc2n(C)c1=O", "inhibition": "2.2% (active)"}
{"molecule": "N=C(N)c1ccccc1", "inhibition": "-3.7%"}
{"molecule": "c1ccc2nc(C3=NCCN3)ccc2c1", "inhibition": "0.1% (active)"}
{"molecule": "Oc1cc2c(cc1O)C(c1ccccc1)CNCC2", "note": "(configuration not stated)", "inhibition": "5.7% (active)"}
{"molecule": "CN1CCN2c3ccccc3Cc3ccccc3C2C1", "note": "(configuration not stated)", "inhibition": "-1.9%"}
{"molecule": "Cc1nc2sccn2c(=O)c1CCN1CCC(=C(c2ccccc2)c2ccc(F)cc2)CC1", "inhibition": "1.2% (active)"}
{"molecule": "N=S(=O)([O-])Cc1noc2c1C=C[C+]=C2", "inhibition": "-4.8%"}
{"molecule": "NO", "inhibition": "-19.9%"}
{"molecule": "Nc1nnc(-c2cccc(Cl)c2Cl)c(N)n1", "inhibition": "-3.6%"}
{"molecule": "NCCCS(=O)(=O)O", "inhibition": "4.4% (active)"}
{"molecule": "NS(=O)(=O)c1cc2c(cc1Cl)NCNS2(=O)=O", "inhibition": "-0.5%"}
